In PubChem BioAssay (EPA / NIEHS):
Values joined by “and” are separate entries in the source; they are usually repeats but may differ in a detail not shown here. Identical values can stand only once. Records with an inconclusive call do not appear. Active and inactive are the calls of the source. The calls were made as follows, unless noted: active = hit-call score of the fitted dose curve at least 0.9, where 1 is the maximum; inactive = score below 0.9.

What was measured:
[1] = read-out: E-selectin (Homo sapiens) (UniProt P16581); test: BSK_SAg_Eselectin: BioMAP Diversity Plus: SAg Assay for Eselectin Biomarker Activity (AID 2283091); conditions: primary human HUVEC with PBMC; actives raise or lower the signal
Procedure, shortened: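 Co-culture: HUVEC + PBMC. Dose compound; 24 h. ELISA for E-selectin. Bidirectional fit vs DMSO.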

[2] = read-out: Monokine induced gamma interferon (MIG), CXCL9 (gene 4283); test: BSK_SAg_MIG: BioMAP Diversity Plus: SAg Assay for Monokine induced gamma interferon (MIG) Biomarker Activity (AID 2283092); conditions: primary human HUVEC with PBMC; actives raise or lower the signal
Procedure, shortened: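 Values reflect bidirectional fitting of ELISA-measured MIG against DMSO vehicle, taken 24 h after dosing of a co-culture of human umbilical vein endothelial cells and peripheral blood mononuclear cells.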

[3] = BSK_SAg_PBMCCytotoxicity: PBMC Cytotoxicity Assessment in the BioMAP Diversity Plus: SAg Assay (AID 2283093); conditions: primary human HUVEC with PBMC;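 also: PBMC viability measured as Alamar Blue reduction fluorescence at 546/580 nm; fitted both ways against DMSO so a hit may be loss or gain of signal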;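 as to AC50: PBMC superantigen activated with SEB plus TSST-1 one hour after compound addition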
Procedure, shortened: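 Alamar Blue reduction (6 h, ex/em 546/580 nm) read after 90 h culture of PBMC pre-dosed 1 h then stimulated with SEB plus TSST-1, 20 ng/mL each. Gain or loss of signal fitted relative to DMSO.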

[4] = read-out: Interleukin-8 (IL8), CXCL8 (gene 3576); test: BSK_SAg_IL8: BioMAP Diversity Plus: SAg Assay for Interleukin-8 (IL8) Biomarker Activity (AID 2283094); conditions: primary human HUVEC with PBMC; actives raise or lower the signal
Procedure, shortened: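 ELISA readout of IL-8 from a superantigen-activated endothelial/PBMC primary human co-culture, taken 24 h post-dosing and fitted in both directions against DMSO; parallel SRB total-protein staining flags overt cytotoxicity.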

[5] = BSK_SAg_Proliferation: Cell Proliferation Assessment in the BioMAP Diversity Plus: SAg Assay (AID 2283095); conditions: primary human HUVEC with PBMC;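 also: relative cell number as total protein by SRB absorbance in sub-confluent culture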
Procedure, shortened: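 Relative cell number in the endothelial cell/PBMC co-culture was quantified at 96 h by SRB staining (0.1% SRB, 10% TCA fixation, read at 560 nm). Curves were fitted in both directions relative to DMSO baseline.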

[6] = BSK_SAg_SRB: Viability Assessment in the BioMAP Diversity Plus: SAg Assay (AID 2283096); conditions: primary human HUVEC with PBMC;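 also: cells read one day after compound addition; hits may be either gain or loss of signal compared with DMSO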
Procedure, shortened: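 SRB absorbance at 560 nm served as the viability read-out. Cells (HUVEC plus peripheral blood mononuclear cells) were TCA-fixed and stained 24 h post-dosing; activity fitted in both directions against DMSO controls.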

[7] = biological target: human CYP19A1, CYP19A1 (gene 1588) (UniProt P11511); test: NVS_ADME_hCYP19A1: NovaScreen (NVS) CYP450-related Enzyme Activity (ADME) Assay for human CYP19A1 (AID 2283098; active = hit-call score of the fitted dose curve at least 0.9, where 1 is the maximum;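 as to AC50: potency for inhibitors seen as loss of fluorescent enzyme signal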)
Procedure, shortened: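 Primary testing was in duplicate at a single 10 uM concentration, with actives followed up in concentration-response series. Fluorescence read-out of recombinant enzyme activity at 0.5 h, cell-free. Acetonitrile was the negative-control baseline.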

[8] = biological target: human CYP1A1, CYP1A1 (gene 1543) (UniProt P04798); test: NVS_ADME_hCYP1A1: NovaScreen (NVS) CYP450-related Enzyme Activity (ADME) Assay for human CYP1A1 (AID 2283100; active = hit-call score of the fitted dose curve at least 0.9, where 1 is the maximum)
Procedure, shortened: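 Recombinant hCYP1A1 + fluorogenic substrate, cell-free; 1 h; fluorescence read. Single-point 10 uM (duplicate) → concentration series, max 20 uM. Acetonitrile negative control.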

[9] = biological target: human CYP2A6, CYP2A6 (gene 1548) (UniProt P11509); test: NVS_ADME_hCYP2A6: NovaScreen (NVS) CYP450-related Enzyme Activity (ADME) Assay for human CYP2A6 (AID 2283099; active = hit-call score of the fitted dose curve at least 0.9, where 1 is the maximum)
Procedure, shortened: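 Fluorescent substrate turnover by recombinant CYP2A6 (insect cell source), 0.5 h read. Screen: 10 uM, duplicate; threshold hits (e.g. 30% inhibition) → singleton concentration-response, top 20 uM. Positive and negative controls on every plate.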

[10] = biological target: human CYP2B6, CYP2B6 (gene 1555) (UniProt P20813); test: NVS_ADME_hCYP2B6: NovaScreen (NVS) CYP450-related Enzyme Activity (ADME) Assay for human CYP2B6 (AID 2283101; active = hit-call score of the fitted dose curve at least 0.9, where 1 is the maximum)
Procedure, shortened: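 Compounds were first screened in duplicate at 10 uM against recombinant enzyme, with the fluorescent product measured after 1 hour. Active compounds were retested over a concentration series. Loss of fluorescence versus acetonitrile control was scored as reduced enzyme activity.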

Measured: AC50

Chain of human CYP2B6, CYP2B6 (gene 1555) (P20813 whole entry, looked up): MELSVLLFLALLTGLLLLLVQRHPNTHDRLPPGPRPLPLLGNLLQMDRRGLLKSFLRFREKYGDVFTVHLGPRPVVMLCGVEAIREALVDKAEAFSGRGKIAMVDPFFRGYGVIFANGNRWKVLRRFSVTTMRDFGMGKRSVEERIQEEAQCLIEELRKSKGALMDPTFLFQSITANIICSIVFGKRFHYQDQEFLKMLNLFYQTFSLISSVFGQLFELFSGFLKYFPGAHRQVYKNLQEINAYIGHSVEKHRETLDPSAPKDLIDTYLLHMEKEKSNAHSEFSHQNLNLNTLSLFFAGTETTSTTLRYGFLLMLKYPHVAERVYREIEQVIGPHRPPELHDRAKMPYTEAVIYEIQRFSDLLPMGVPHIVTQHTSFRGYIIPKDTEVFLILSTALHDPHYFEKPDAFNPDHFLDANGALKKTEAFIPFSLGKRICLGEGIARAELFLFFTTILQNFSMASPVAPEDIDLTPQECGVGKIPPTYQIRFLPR
Chain of human CYP1A1, CYP1A1 (gene 1543) (P04798 whole entry, looked up): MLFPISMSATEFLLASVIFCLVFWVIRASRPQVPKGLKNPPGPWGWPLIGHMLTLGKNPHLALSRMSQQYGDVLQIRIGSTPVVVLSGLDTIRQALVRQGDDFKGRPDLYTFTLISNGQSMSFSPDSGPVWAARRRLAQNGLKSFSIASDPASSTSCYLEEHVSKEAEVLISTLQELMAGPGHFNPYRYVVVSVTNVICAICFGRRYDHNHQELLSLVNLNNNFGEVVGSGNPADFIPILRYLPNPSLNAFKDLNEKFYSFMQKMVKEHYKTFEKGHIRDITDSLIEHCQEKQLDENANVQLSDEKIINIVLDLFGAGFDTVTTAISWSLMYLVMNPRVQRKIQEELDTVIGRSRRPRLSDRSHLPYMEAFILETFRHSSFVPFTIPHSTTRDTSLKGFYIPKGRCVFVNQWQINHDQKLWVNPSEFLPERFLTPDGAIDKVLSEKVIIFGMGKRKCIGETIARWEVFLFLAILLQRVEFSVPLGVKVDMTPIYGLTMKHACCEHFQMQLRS
Chain of human CYP19A1, CYP19A1 (gene 1588) (P11511 whole entry, looked up): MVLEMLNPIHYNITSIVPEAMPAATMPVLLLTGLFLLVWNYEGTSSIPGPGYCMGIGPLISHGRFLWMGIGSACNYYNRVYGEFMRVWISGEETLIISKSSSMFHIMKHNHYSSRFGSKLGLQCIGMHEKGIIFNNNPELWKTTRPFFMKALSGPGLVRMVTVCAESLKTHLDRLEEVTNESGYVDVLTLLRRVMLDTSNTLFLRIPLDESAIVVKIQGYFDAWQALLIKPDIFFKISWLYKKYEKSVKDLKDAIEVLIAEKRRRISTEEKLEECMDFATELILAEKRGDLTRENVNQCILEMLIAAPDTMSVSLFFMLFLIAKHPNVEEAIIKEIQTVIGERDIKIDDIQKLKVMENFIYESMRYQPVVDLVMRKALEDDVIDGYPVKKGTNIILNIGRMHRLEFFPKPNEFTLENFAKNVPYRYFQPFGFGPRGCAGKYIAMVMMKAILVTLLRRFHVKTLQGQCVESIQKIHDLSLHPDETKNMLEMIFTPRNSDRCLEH
Chain of human CYP2A6, CYP2A6 (gene 1548) (P11509 whole entry, looked up): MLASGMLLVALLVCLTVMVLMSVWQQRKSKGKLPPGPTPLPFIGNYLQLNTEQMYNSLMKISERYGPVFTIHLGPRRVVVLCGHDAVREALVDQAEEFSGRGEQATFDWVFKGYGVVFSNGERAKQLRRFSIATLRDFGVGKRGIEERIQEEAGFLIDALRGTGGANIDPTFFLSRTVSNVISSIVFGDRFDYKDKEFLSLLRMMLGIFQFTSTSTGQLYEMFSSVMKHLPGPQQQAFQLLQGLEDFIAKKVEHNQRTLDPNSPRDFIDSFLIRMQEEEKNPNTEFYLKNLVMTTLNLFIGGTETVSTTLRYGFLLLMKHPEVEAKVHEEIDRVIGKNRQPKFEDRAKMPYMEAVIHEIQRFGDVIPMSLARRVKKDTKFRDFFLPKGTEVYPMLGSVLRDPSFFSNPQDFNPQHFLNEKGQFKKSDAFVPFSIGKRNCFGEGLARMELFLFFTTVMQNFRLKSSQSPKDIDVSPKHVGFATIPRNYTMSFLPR
Chain of E-selectin (Homo sapiens) (P16581 whole entry, looked up): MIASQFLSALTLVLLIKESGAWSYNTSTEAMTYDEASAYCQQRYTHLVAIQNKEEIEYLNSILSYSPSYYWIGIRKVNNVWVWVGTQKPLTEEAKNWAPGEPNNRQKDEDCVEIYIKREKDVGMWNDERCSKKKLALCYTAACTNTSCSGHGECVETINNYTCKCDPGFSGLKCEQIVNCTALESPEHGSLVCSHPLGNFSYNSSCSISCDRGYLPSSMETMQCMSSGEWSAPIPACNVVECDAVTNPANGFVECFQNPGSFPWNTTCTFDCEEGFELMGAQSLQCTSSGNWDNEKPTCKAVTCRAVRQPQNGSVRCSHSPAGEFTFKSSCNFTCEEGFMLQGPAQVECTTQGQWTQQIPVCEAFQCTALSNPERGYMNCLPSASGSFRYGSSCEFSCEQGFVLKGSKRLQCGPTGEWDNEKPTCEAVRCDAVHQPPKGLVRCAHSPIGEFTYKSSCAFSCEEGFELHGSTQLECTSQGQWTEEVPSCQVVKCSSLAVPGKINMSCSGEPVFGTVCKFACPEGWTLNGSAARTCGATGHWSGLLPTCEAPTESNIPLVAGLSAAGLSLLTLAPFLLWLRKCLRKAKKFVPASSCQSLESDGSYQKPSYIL

C[C@]12CCC(=O)C[C@@H]1CC[C@@H]1[C@@H]2CC[C@]2(C)[C@@H](O)CC[C@@H]12
active: [6] 25.7 µM
inactive: [1] | [2] | [3] | [4] | [5]

O=C(O)CCC(F)(C(F)(F)F)C(F)(F)F
inactive: [1] | [2] | [3] | [4] | [5] | [6]

CCOP(=S)(OCC)SCCS(=O)(=O)CC
inactive: [1] | [2] | [3] | [4] | [5] | [6]

CC(=O)C=C(C)C
inactive: [7]

CC1(C)CCC(Cc2ccc(Cl)cc2)C1(O)Cn1cncn1 (centres undefined)
inactive: [8]

NC(=S)Nc1ccccc1
inactive: [1] | [2] | [3] | [4] | [5] | [6]

OCc1ccco1
active: [5] 26.7 µM
not listed: [8] | [9] | [10]
inactive: all other assays above

COP(=S)(OC)Oc1c(Cl)cc(C)cc1Cl
active: [5] 31.6 µM
inactive: [1] | [2] | [3] | [4] | [6]

O=[N+]([O-])c1ccc(O)c([N+](=O)[O-])c1
not listed: [7] | [8] | [10]
inactive: all other assays above

Oc1cccc2cccnc12
active: [1] 2.77 µM | [3] 3.57 µM | [5] 4.71 µM
inactive: [2] | [4] | [6] | [7]

COC(=O)c1sccc1S(=O)(=O)NC(=O)Nc1nc(C)nc(OC)n1
inactive: [1] | [2] | [3] | [4] | [5] | [6]

CC(C)(C)CC(C)(C)c1ccc(O)cc1
active: [1] 9.86 µM | [2] 10.7 µM | [3] 8.43 µM | [4] 10.2 µM | [5] 5.84 µM | [6] 11.3 µM | [10] 6.7 µM

COC[C@H](C)N(C(=O)CCl)c1c(C)csc1C
inactive: [1] | [2] | [3] | [4] | [5] | [6]

[O-][Cl+2]([O-])O
active: [7] 5.58 µM

Clc1ccc(C2(Cn3cncn3)CC(Br)CO2)c(Cl)c1 (centres undefined)
active: [7] 5.55 µM | [10] 1.16 µM
inactive: [8]

C[C@@H]1C[C@@H]([C@H](O)CC2CC(=O)NC(=O)C2)C(=O)[C@@H](C)C1
active: [1] 0.585 µM | [2] 13 µM | [3] 4.6 µM | [4] 1.4 µM | [5] 3.82 µM | [6] 7.07 µM

Cn1sc(Cl)cc1=O
inactive: [2] | [6]
active: [1] 20 µM | [3] 16.9 µM | [4] 20 µM | [5] 6.46 µM

NC(=O)O
inactive: [1] | [2] | [3] | [4] | [5] | [6]

O=C(OC1CCCCC1)c1ccccc1C(=O)OC1CCCCC1
active: [1] 29.8 µM | [2] 29.8 µM | [3] 20.9 µM | [4] 20.9 µM | [5] 17.3 µM | [6] 20.9 µM

COP(=S)(OC)Oc1cc(Cl)c(Cl)cc1Cl
inactive: [2] | [3] | [4] | [5] | [6]
active: [1] 5.51 µM

CCC[CH2][Sn]([Cl])([Cl])[Cl]
inactive: [7]

Nc1cccc2ccccc12
inactive: [1] | [2] | [3] | [4] | [5] | [6]

ClC(Cl)=C(Cl)C(Cl)=C(Cl)Cl
inactive: [1] | [2] | [4] | [6]
active: [3] 33.1 µM | [5] 31.7 µM

CC(=O)[O][Hg][c]1ccccc1
active: [1] 1.58 µM | [2] 1.78 µM | [3] 0.318 µM | [4] 11.9 µM | [5] 0.259 µM | [6] 1.63 µM | [8] 16 µM | [10] 6.73 µM

O=Cc1cccc(Oc2ccccc2)c1
inactive: [1] | [2] | [3] | [4] | [5] | [6]

CCCCCCCCc1ccc(O)cc1
active: [1] 29.2 µM | [2] 35.6 µM | [3] 29 µM | [4] 32.2 µM | [5] 19.3 µM | [6] 38.2 µM
inactive: [9]

C=CC(=O)OCCCCCC(C)C
inactive: [1] | [2] | [3] | [4] | [5] | [6]

Fc1ccc(C2(Cn3cncn3)OC2c2ccccc2Cl)cc1 (centres undefined)
active: [7] 1.86 µM

CC(C)(C)c1cc(O)ccc1O
inactive: [9]
active: [1] 5.56 µM | [2] 11.4 µM | [3] 3.17 µM | [4] 7.38 µM | [5] 1.94 µM | [6] 15.3 µM

CCOP(=S)(OCC)SCSP(=S)(OCC)OCC
inactive: [2] | [3] | [4] | [6] | [10]
active: [1] 15.2 µM | [5] 20 µM

O=C(O)C(Cl)(Cl)Cl
inactive: [1] | [2] | [3] | [4] | [5] | [6]

C=C(C)C(=O)[O][Sn]([CH2]CCC)([CH2]CCC)[CH2]CCC
active: [1] 0.147 µM | [2] 0.148 µM | [3] 0.236 µM | [4] 0.31 µM | [5] 0.188 µM | [6] 0.148 µM

CC12CC1(C)C(=O)N(c1cc(Cl)cc(Cl)c1)C2=O (centres undefined)
inactive: [1] | [2] | [3] | [4] | [5] | [6]

O=C1C2(Cl)C3(Cl)C4(Cl)C(Cl)(Cl)C5(Cl)C3(Cl)C1(Cl)C5(Cl)C24Cl (centres undefined)
active: [1] 19.3 µM | [2] 10.6 µM | [3] 5.7 µM | [4] 26.2 µM | [5] 4.64 µM | [6] 6.17 µM | [10] 2.02 µM and 4.09 µM and 1.02 µM

CC(C)(c1ccccc1)c1ccc(O)c(C(C)(C)c2ccccc2)c1
active: [1] 11.9 µM | [2] 11.4 µM | [3] 8.97 µM | [4] 11.4 µM | [5] 6 µM | [6] 13 µM

COc1cc(OC)nc(NC(=O)NS(=O)(=O)c2ncccc2C(=O)N(C)C)n1
inactive: [1] | [2] | [3] | [4] | [5] | [6]

O=C1C(Cl)=C(Cl)C(=O)c2ccccc21
active: [7] 7.68 µM

O=S(=O)(c1ccc(Cl)cc1)c1ccc(Cl)cc1
active: [10] 2.89 µM
not listed: [7] | [8] | [9]
inactive: all other assays above

ClC1=C(Cl)[C@]2(Cl)[C@H]3[C@H]([C@H]4C=C[C@H]3C4)[C@@]1(Cl)C2(Cl)Cl
inactive: [1] | [2] | [4]
active: [3] 20 µM | [5] 20 µM | [6] 5.42 µM

ClC1(Cl)C2(Cl)C3(Cl)C4(Cl)C(Cl)(Cl)C5(Cl)C3(Cl)C1(Cl)C5(Cl)C24Cl (centres undefined)
not listed: [7] | [9] | [10]
inactive: all other assays above
